# This is a sample that favours compounds with a hit; in the whole collection about 17% have one here.
# ATXN2 expr inh: inhibitors of ATXN2 expression; HEK-293 ATXN2-luciferase reporter, luminescence, 24 h; Potency, µM (top dose mostly 57 µM), inactives show at the highest dose activity change, negative = inhibition, hits mostly inhibitors; actives 0.72% (n = 360,000); further: on the % scale 0 is the no-effect control and ±100 the full control effect; nearly all actives have a fitted effect of over 55% in size
#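 ATXN2-luciferase reporter cells (luciferase flanked by upstream and downstream ATXN2 gene portions) were treated 24 h at 37 °C with compounds at up to 57 uM. SteadyGlo luminescence gave expression; GF-AFC fluorescence gave viability.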
# ATXN viability: reduces viability in counter-screen for ATXN expression inhibitors | S2 cells (HEK-293 line with an ATXN2-luciferase reporter) viability, CellTiter-Fluor protease fluorescence, 24 h | Potency, µM (doses to about 56.7 µM), actives largely listed as cytotoxic | actives 0.49% (n = 400,000); further: nearly all actives have a fitted effect of over 40% in size
# TDP1 cell CPT: DT40-hTDP1 cell growth loss with CPT; actives 12% (n = 420,000); Potency, µM (highest dose often 46.2 µM), without a hit: at the highest dose activity change, negative = growth inhibition, most hits filed as inhibitors; AID 686979; chicken DT40 Tdp1-/-;hTDP1 cells + 20 nM CPT, ATP luminescence, 48 h; further: on the % scale 0 is the no-effect control and ±100 the full control effect; nearly all actives have a fitted effect of over 55% in size
#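 Cell growth measured by CellTiter-Glo luminescence after a minimum 48 h, 37 C compound exposure with 20 nM CPT in Tdp1-knockout DT40 cells stably expressing hTDP1, seeded 400/well; qHTS titration format.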
# TGFb inhibitor: inhibitors of TGF-b signaling; actives 1.2% (n = 410,000); HepG2 CAGA-GFP TGF-b/SMAD3 reporter, GFP fluorescence, 18 h; TGF-beta stimulated, 500 pg/mL final; Potency, µM (top dose mostly 46.1 µM), inactives show at the top dose activity, negative = inhibition, usual class: inhibitors; further: on the % scale 0 is the no-effect control and ±100 the full control effect; nearly all actives have a fitted effect of over 65% in size
#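 Inhibition of TGF-beta-driven CAGA-GFP reporter expression in HEPG2 cells is measured by cellular GFP fluorescence after 18 h stimulation with 500 pg/mL recombinant TGF-beta in 1% FBS medium at 37 degrees C.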
# TDP1 cell noCPT: qHTS for Inhibitors of human tyrosyl-DNA phosphodiesterase 1 (TDP1): qHTS in cells in absence of CPT. Potency, µM (top dose mostly 46.2 µM), for the others: at the highest dose activity change, negative = growth inhibition, actives largely listed as inhibitors. actives 15% (n = 420,000). DT40 Tdp1-/- hTDP1 cells, no CPT, ATP luminescence, 48 h. AID 686978, 2013; further: on the % scale 0 is the no-effect control and ±100 the full control effect; nearly all actives have a fitted effect of over 55% in size
#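 Chicken DT40 Tdp1-/- cells complemented with human TDP1, screened without camptothecin (DMSO vehicle only), 400 cells/well. Compounds pin-transferred, cells incubated at 37 °C for at least 48 hr. Growth read as ATP-dependent luminescence (CellTiter-Glo, 30 min at RT).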
# HepG2 viability: counter-screen for TGF-b inhibitors: cytotoxicity in HepG2 cells | HepG2 CAGA-GFP viability, ATP luminescence, 18 h | Potency, µM (doses to about 46.1 µM), for the others: top-dose activity change, negative = cytotoxicity, hits mostly cytotoxic | actives 0.76% (n = 410,000) | AID 588856
#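 HepG2 CAGA-GFP cells (1000/well, DMEM with 1% FBS) received compound, then TGF-beta at 500 pg/mL final, and were incubated 18 hours at 37 degrees C. Viability was read by CellTiter-Glo luminescence. Media-only wells were set as complete cell-killing and DMSO as no toxicity.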
# The depositor's hits bear a star; i = inactive; u = inconclusive; x = no result shown; [ ] = dose if it differs, or a comment. The call rests on the fitted dose curve; in most records, active means well fitted curve in the direction sought with a large enough effect; inconclusive means small, poorly fitted or top-dose-only effect, or another doubt; inactive means no such curve, though single readings can be large; an effect the other way counts as inactive or inconclusive. Potency means the concentration at half of the fitted maximal effect.
SMILES,ATXN2 expr inh,ATXN viability,TDP1 cell CPT,TGFb inhibitor,TDP1 cell noCPT,HepG2 viability
O=C(CSc1nnc2ccccn12)NNC(=O)c1cccc([N+](=O)[O-])c1,6%,i,9%,15%,6%,0%
CC(=O)c1c(NCCc2ccccc2)nc(=S)n(-c2ccccc2)c1C,-55%,u,21µM*,u,18µM*,-103%
O=C(COC(=O)/C=C/c1ccc(F)cc1)Nc1nnc(-c2ccccc2)o1,0%,i,-22%,0%,-2%,-14%
C/C(Cl)=C/CSc1nc2c(c(=O)[nH]c(=O)n2C)n1C(C)C,0%,i,u,-22%,16µM*,-1%
Cc1nc2c(=O)[nH]n(C)c2nc1C,x,i,-1%,0%,-11%,-73%
Cc1ccc(C2=NN(CC(=O)NC(C)c3ccccc3)C(=O)CC2)cc1 (centres undefined),-5%,i,-8%,-2%,-4%,-13%
c1ccc(-c2nccc3ccccc23)cc1,-2%,u,-4%,23%,3%,2%
COc1ccc(C(=O)CSc2nnc(CN3CCCCC3)n2-c2ccc(F)cc2)cc1,-4%,i,21µM*,u,13µM*,-29%
Cc1ccc(C(=O)Nc2ccc(Nc3ccccc3)cc2)c(Cl)c1,-23%,u,u,19%,u,-11%
CNc1nc(N)c([N+](=O)[O-])c(NC2CCCCC2)n1,-11%,i,-4%,-1%,u,-22%
Cc1cc(C)c(-n2c(SCc3nc4ccccc4s3)n[nH]c2=O)c(C)c1,-27%,i,u,u,29µM*,-20%
Cc1ccc(-c2nc(-c3nccc4ccccc34)oc2-c2ccccc2)cc1,x,i,u,-14%,13µM*,-17%
CC(=O)OC1c2ccccc2C(=O)N1Cc1ccccc1 (centres undefined),7%,i,-9%,6%,0%,-2%
OC[C@@H]1CN(Cc2ccc3c(c2)OCO3)C[C@H](n2cnc3c(NCc4ccc(F)cc4)ncnc32)O1,-1%,i,u,38%,u,24%
CCS(=O)(=O)NCCc1sc2nc(-c3ccc(OC)cc3)nn2c1C,x,x,u,u,21µM*,-65%
CN(c1ccccc1)c1nc(N2CCCC2)nc(-n2ccnc2)n1,0%,i,-26%,21%,-21%,-26%
Cn1cccc1-c1cc(C(=O)N/N=C/C=C/c2ccccc2)[nH]n1,-24%,i,u,11%,u,-5%
Cc1ccc(OCc2ccc(-c3nc(C#N)c(N4CCC(C)CC4)o3)o2)cc1,-3%,i,u,4%,21µM*,-30%
O=C(CSc1nnc(SCc2ccc(Cl)cc2)s1)N/N=C/c1ccc(Cl)cc1Cl,x,u,-14%,3%,-40%,-5%
CCOC(=O)N1CCN(C(=O)CNC(=O)c2nn(-c3ccc(OC)c(Cl)c3)c(=O)c3ccccc23)CC1,31%,i,u,10%,9.2µM*,-21%
Cc1ccc2c(c1)CCCN2C(=O)CCc1nc2ccccc2c(=O)[nH]1,-5%,i,0.46µM*,-1%,u,3%
Cc1ccc(C)c(NC(=S)Nc2cccc3cnccc23)c1,-20%,i,15µM*,2%,16µM*,1%
CC(C)(C)c1ccc(C(=O)N2CC(=O)Nc3ccc(F)cc3C2c2ccc(F)cc2)cc1 (centres undefined),u,u,26µM*,u,18µM*,-16%
CCn1ncc(CN2CCC(C(=O)Nc3cccc(-c4cccc(F)c4)c3)CC2)c1C,x,i,u,-1%,6.5µM*,2%
Cc1ccc(S(=O)(=O)c2nc(-c3cccc(C)c3)oc2N2CCN(c3ccccc3)CC2)cc1,x,x,u,2%,1.5µM*,-5%
SMILES,ATXN2 expr inh,ATXN viability,TDP1 cell CPT,TGFb inhibitor,TDP1 cell noCPT,HepG2 viability
CCCCCCCCN1C(=O)[C@H](CC(=O)N2CCCC2)C[C@@]2(C(=O)OC)CCCCC=C12,u,u,16µM*,x,18µM*,x
COc1cccc(C2=C(C(C)=O)Sc3nncn3N2C(C)=O)c1,x,x,u,u,23µM*,-75%
COc1ccc(C(=O)c2c(C(F)(F)F)oc3c2C(=O)c2ccccc2C3=O)cc1,32µM*,22µM*,4.6µM*,u,7.3µM*,1.1µM*
Cc1cccnc1C(NC(=O)C1CCN(CCCOc2ccc(F)cc2)CC1)c1ccccc1 (centres undefined),-10%,i,u,u,21µM*,-18%
CC(=O)NC(Cc1ccccc1)C(=O)N1CCN(C(=O)c2ccco2)CC1 (centres undefined),0%,i,-6%,9%,3%,-13%
Cc1ccc(C)c(NC(=O)CN(C)C(=O)c2ccc3[nH]c4c(c3c2)CC(C)CC4)c1 (centres undefined),-34%,i,u,u,u,-34%
COC(=O)C(C)N(C(=O)c1cccc(Cl)c1)c1c(C)cccc1C (centres undefined),-18%,i,u,6%,u,-25%
COc1cc(=O)n2c(c1C(=O)N(C)Cc1nonc1C)CCN(Cc1ccsc1)CC2,x,i,7%[9.04 µM],x,-9%,x
COC(=O)c1ccc(Oc2cc(C)nc(SC)n2)cc1,-20%,i,4.1µM*,-1%,2.9µM*,-12%
Cc1ccc(NC(=O)c2ccc(-n3cncn3)c([N+](=O)[O-])c2)cc1,x,x,-28%,0%,0%,2%
COc1ccc(N2CCN(C(=O)CCn3c(=O)[nH]c4cc(OC)c(OC)cc4c3=O)CC2)cc1,6%,i,-1%,2%,-10%,0%
N=c1c(C(=O)NCCc2ccccc2)cc2c(=O)n3ccccc3nc2n1CC1CCCO1 (centres undefined),-23%,x,u,7%,u,0%
Cc1cccc2cc(/C=N/NC(=O)c3ccncc3)c(Cl)nc12,-2%,i,-3%,-7%,15%,-8%
O=[N+]([O-])c1ccc(N=Cc2ccc(Br)c([N+](=O)[O-])c2)cc1,16%,i,5.2µM*,-20%,5.2µM*,-11%
CCOc1cccc(-c2c(C(=O)N/N=C(\C)c3ccccn3)nnn2-c2nonc2N)c1,x,u,2.3µM*,-16%,1.6µM*,-13%
Cc1ccc(C)c(S(=O)(=O)N2CCN(C(=O)c3cccn3C)CC2)c1,-3%,i,5%,-2%,-9%,1%

# Screens as filed in PubChem BioAssay.
